# dFosB activator: activators of delta FosB homodimer, primary screen, biochemical, fluorescence polarization, TAMRA-CDK5 oligo, single point; Protein FosB (Mus musculus), P13346; purified delta FosB; percent of positive-control signal above neutral wells; activation, % at 25 µM; 0.99% of 340,000 active; AID 493131, 2011;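 active = mean activation above about 17%, with every replicate also reaching it, limit read from the data, passing the limit was not always enough; inconclusive = only one of the two conditions met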
# MLL AF4-AF9 inh: inhibitors of AF4 peptide binding to AF9, primary screen, biochemical, AlphaScreen, biotin-AF4 peptide, FLAG-AF9, single point | Protein AF-9 (Homo sapiens), P42568 | inhibition, % at 10 µM | 0.47% of 350,000 active;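 active = every replicate reaching a set inhibition limit, whatever the replicate mean, cut at about 25% in these data; inconclusive = mean inhibition reaches that limit but some replicates miss it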;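 note: 0% = plate neutral control median and 100% = total signal loss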
# Target sequence (P42568 whole entry, looked up): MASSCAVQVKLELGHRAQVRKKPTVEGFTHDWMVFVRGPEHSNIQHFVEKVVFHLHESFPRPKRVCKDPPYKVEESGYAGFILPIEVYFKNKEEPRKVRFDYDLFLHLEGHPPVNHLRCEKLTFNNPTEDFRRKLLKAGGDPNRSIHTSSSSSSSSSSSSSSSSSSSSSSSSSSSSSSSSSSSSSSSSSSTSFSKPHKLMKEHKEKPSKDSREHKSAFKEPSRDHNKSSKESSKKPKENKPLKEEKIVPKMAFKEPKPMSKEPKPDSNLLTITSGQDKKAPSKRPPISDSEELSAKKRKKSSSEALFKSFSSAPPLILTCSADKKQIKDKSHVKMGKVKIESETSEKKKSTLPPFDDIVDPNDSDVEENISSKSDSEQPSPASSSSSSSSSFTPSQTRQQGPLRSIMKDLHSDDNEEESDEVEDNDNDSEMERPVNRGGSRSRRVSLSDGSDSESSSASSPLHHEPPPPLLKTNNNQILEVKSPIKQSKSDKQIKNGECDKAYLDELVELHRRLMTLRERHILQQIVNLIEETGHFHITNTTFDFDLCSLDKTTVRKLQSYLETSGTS
# RAD52 anneal inh: RAD52 DNA annealing inhibitors, primary screen, biochemical, FRET, single point, set 2. AID 651710, 2012. DNA repair protein RAD52 homolog (Homo sapiens), P43351. 0.46% of 360,000 active. recombinant RAD52 DNA annealing, FRET fluorescence. inhibition, % at 18.7 µM;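 active = every replicate showing at least 50% inhibition; inconclusive = mean inhibition at least 50% but not in every replicate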
# RAD54 inh: inhibitors of human RAD54 branch migration, primary screen, biochemical, fluorescence, single point. RAD54 Holliday junction branch migration, FAM/BHQ fluorescence. 0.14% of 360,000 active. inhibition, % at 10.4 µM. DNA repair and recombination protein RAD54-like (Homo sapiens), Q92698;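 active = mean normalized replicate activity at least 40 and at least half of replicates scoring 40 or more; inconclusive = only one of the two criteria met; inactive = mean below 40 and under half of replicates reaching 40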;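 note: 0% = median of neutral control wells and 100% = median of positive control wells; inhibitors cause a drop in the FAM fluorescence signal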
# DENV2 CPE: inhibitors of DENV2 cytopathic effect, primary screen, cell-based, plate reader, single concentration | DENV2-infected cells, cytopathic effect rescue | CPE inhibition, % at 9.99 µM | 1.7% of 350,000 active; in the data active = CPE inhibition above about 20%, passing the limit was not always enough; inconclusive = no clear call, values can overlap the other calls; tested in BHK-21 cells;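 note: 0% = median of neutral control wells and 100% = median of positive control wells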
# INS-1E GSIS act: GLuc luminescence reporter in INS-1E cells, primary screen for activators of glucose-dependent secretion of insulin | INS-1E GLuc reporter insulin secretion, 2-3 h | 0.61% of 370,000 active | activation, % at 16.6 µM;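 active = lowest replicate activation of at least 40%, so every replicate reaches that level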;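 note: 0% = median of neutral control wells and 100% = median of IBMX positive control wells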
# Starred values were filed as active, the others as inactive; ? = inconclusive; nt = no result given. An excerpt weighted towards active compounds, which were near 3.1% of everything screened.
SMILES,dFosB activator,MLL AF4-AF9 inh,RAD52 anneal inh,RAD54 inh,DENV2 CPE,INS-1E GSIS act
Cc1nn(-c2ccccc2)c2nc(C(F)F)cc(C(F)F)c12,-2.2,-2.7,-19.5,-9.8,5.1,70.0*
CCOc1c2ccc(C(=O)NCc3ccc4c(c3)OCO4)cc2nn1CC,1.5,-7.8,-28.7,4.0,31.6*,18.8
O=C(Nc1ccc(F)cc1)N1CCCCN2[C@H](CO)[C@@H](c3ccc(C4=CCCCC4)cc3)[C@H]2C1,nt,17.0,-2.8,5.2,28.8*,-1.2
Cn1c(NC(=O)C2CC2)cc(=O)n(C)c1=O,-1.1,48.9*,-7.5,-13.6,9.9,15.0
C[C@@H]1CCCCO[C@H](CN(C)S(=O)(=O)c2ccc(Cl)cc2)[C@H](C)CN([C@H](C)CO)C(=O)c2cc(NC(=O)Cc3ccccc3)ccc2O1,nt,0.2,32.7,6.4,-5.9,-40.2
COc1ccc(Cl)cc1NC(=O)C1COc2ccccc2O1 (stereo unspecified),1.9,-2.1,-4.3,nt,-4.8,-8.1
Cc1cccc(S(=O)(=O)N2CC[C@@H]3[C@H](CO)Nc4ccc(-c5ccccc5F)cc4[C@@H]32)c1,nt,nt,nt,0.9,-7.6,6.0
CC(=O)N(C)C[C@H]1Oc2ccc(N)cc2C(=O)N(C)C[C@@H]1C,nt,nt,nt,nt,nt,-2.1
O=c1cc(CN2CCN(C/C=C/c3ccccc3)CC2)c2cc(O)c(-c3ccccc3)cc2o1,65.5*,nt,nt,-14.7,nt,2.2
C#Cc1cccc(-n2nnc(C(=O)OC)c2-c2ccccc2)c1,-10.3,0.3,1.8,-2.1,2.1,40.3*
COc1cccc(C2=CC(=O)C[C@H](c3ccc(F)cc3)C2)c1,-8.3,2.8,2.2,15.3,nt,1.3
CCOC(=O)C1=C(CS(=O)(=O)c2ccc(C)cc2)NC(=O)NC1c1cc(OC)c(O)c(OC)c1 (stereo unspecified),-4.9,-4.0,-0.1,-11.1,36.6*,29.9
O=C(C[C@@H]1CC[C@@H](NC(=O)c2ccncc2)[C@H](CO)O1)NCCc1ccncc1,nt,-1.6,-0.1,-1.7,-0.9,8.2
COc1ccc(NC(=O)N2CCCCN3[C@H](CO)[C@@H](c4ccc(-c5ccccc5F)cc4)[C@H]3C2)cc1,nt,3.3,51.5*,5.2,-23.8,-4.6
O=C(C[C@H]1C[C@H]2c3cc(NS(=O)(=O)c4ccc(F)cc4)ccc3O[C@H]2[C@@H](CO)O1)NCCc1ccccc1,nt,-0.9,-17.3,5.4,58.7*,-24.4
OCCN1CCN(CC(O)COCCOc2ccc(Br)cc2)CC1 (stereo unspecified),1.7,7.4,-10.5,nt,-3.1,0.2
CCN1CCC(O)(/C=C/c2ccc(C(C)C)cc2)C(C(=O)/C=C/c2ccc(C(C)C)cc2)C1 (stereo unspecified),53.9*,?,18.0,nt,5.2,24.0
O=C(N[C@@H]1CC[C@H](CC(=O)N2CCOCC2)O[C@@H]1CO)c1cccc(F)c1,nt,-1.9,8.6,-1.9,12.3,15.4
Cc1nn(Cc2ccc(Cl)cc2)c(C)c1NC(=O)c1ccc([N+](=O)[O-])cc1,-2.2,3.4,-12.3,4.8,33.5*,-23.2
Cc1nn(CC(=O)Nc2ccc3c(c2)nc(CCN2CCCCC2)n3C)c(=O)c2ccccc12,3.6,4.4,-83.1,-5.2,-4.0,35.2
CO[C@H]1CN(C)C(=O)c2ccc(NC(=O)Nc3ccccc3F)cc2OC[C@@H](C)NC[C@H]1C,nt,-2.4,12.4,9.1,-4.8,15.6
N#CCc1ccc(NC(=O)c2cc(S(=O)(=O)N3CCOCC3)ccc2Cl)cc1,-5.1,-7.6,-8.3,-3.7,60.1*,-2.1
Cc1noc(C)c1NC(=O)N(C)C[C@@H]1OCCCC[C@H](C)Oc2ccc(NS(=O)(=O)c3c(C)noc3C)cc2C(=O)N([C@@H](C)CO)C[C@H]1C,nt,4.2,-0.4,-2.8,3.5,26.0
CC(C)NC(=O)Nc1cccc2c1O[C@H](CN(C)C(=O)Nc1ccc3c(c1)OCO3)[C@@H](C)CN([C@H](C)CO)C2=O,nt,-1.4,8.1,8.5,9.4,-3.6
CC1OC(CCc2cccc(Cl)c2)Cc2[nH]c(=S)[nH]c(=O)c21 (stereo unspecified),nt,-2.4,-20.5,nt,39.8*,-5.8
SMILES,dFosB activator,MLL AF4-AF9 inh,RAD52 anneal inh,RAD54 inh,DENV2 CPE,INS-1E GSIS act
Cc1ccc(-c2cnc3c(c2)C(=O)N([C@@H](C)CO)C[C@@H](C)[C@H](CN(C)C(=O)CN(C)C)O3)cc1,nt,-1.5,-2.8,-9.9,?,15.5
C[C@@H]1CN([C@H](C)CO)C(=O)Cc2cc(NC(=O)Cc3cn(C)c4ccccc34)ccc2O[C@H]1CN(C)Cc1ccc(C(F)(F)F)cc1,nt,-4.7,-12.8,-1.2,33.0*,-5.1
CC=Cc1ccc2n(c1=O)C[C@H]1[C@H](CO)[C@@H](C(=O)NC3Cc4ccccc4C3)N(CC)[C@@H]21 (mixture of isomers),nt,1.6,-26.8,1.9,-2.4,-2.1
COc1ccc(S(=O)(=O)Nc2cccc3c2O[C@H](CN(C)Cc2ccc(Oc4ccccc4)cc2)[C@H](C)CN([C@@H](C)CO)C3=O)cc1,nt,0.0,-10.8,-5.0,0.1,-11.9
CCCNC(=O)N(C)C[C@H]1Oc2cc(C#CCN(C)C)ccc2S(=O)(=O)N([C@@H](C)CO)C[C@@H]1C,nt,-0.1,-10.4,-0.2,5.2,2.3
COc1cccc(NC(=O)Nc2ccc3c(c2)C(=O)N(C)C[C@@H](OC)[C@@H](C)CN[C@@H](C)CO3)c1,nt,9.3,22.0,-5.2,-4.5,8.8
COC(=O)[C@H]1[C@H](CO)[C@H]2Cn3c(ccc(C4=CCCC4)c3=O)[C@H]2N1CC1CCOCC1,nt,-2.4,-58.1,-10.8,70.8*,0.7
Cc1nnc(NC(=O)CCn2c(=O)oc3ccc(Cl)cc32)s1,1.7,-5.3,-24.1,-6.3,23.5*,-0.4
CCCCN(C)C(=S)Nc1ccc2nc(N3CCN(CC)CC3)cc(C)c2c1,-4.0,2.8,47.6,nt,-0.8,nt
CCOc1ccc(CCN2C(=S)N([C@@H](CC(C)C)CN3CCC[C@@H]3CN3C(=S)NC[C@@H]3CC(C)C)C[C@@H]2Cc2ccc(O)cc2)cc1,nt,6.0,-9.0,0.3,11.7,5.4
C[C@H](CO)N1C[C@H](C)[C@@H](CN(C)Cc2ccccc2C(=O)O)Oc2cc(-c3ccc(C(=O)N(C)C)cc3)ccc2S1(=O)=O,nt,1.1,-14.8,8.0,-2.4,-2.9
C[C@@H]1CCCCO[C@H](CN(C)Cc2ccc(Cl)c(Cl)c2)[C@H](C)CN([C@@H](C)CO)C(=O)c2cc(NS(=O)(=O)c3ccc(Cl)cc3)ccc2O1,nt,1.0,-0.4,6.7,-20.9,-15.8
O=C(Cn1c(=O)oc2cc(S(=O)(=O)NCc3ccccc3)ccc21)N1CCCC1,-5.5,29.5*,3.1,3.2,-2.1,-8.0
COc1ccc(C(CNC(=O)COc2cc(C)ccc2Cl)N2CCCCC2)cc1 (stereo unspecified),-15.4,0.8,8.0,nt,37.2*,5.1
